High-throughput results: PubChem BioAssay, National Center for Advancing Translational Sciences (NCATS)
Shown are actives, neighbours in structure and some others; about 2.8% of the full set was active somewhere.
KDM5B inh – Primary screen for KDM5B Histone Demethylases FDH-coupled qHTS; AID 1347165, 2019; actives 2.6% (n = 220,000); KDM5B demethylase, FDH-coupled NADH fluorescence (FDH is formaldehyde dehydrogenase); Potency, µM (highest dose often 57.7 µM), most hits filed as inhibitors; active means well fitted inhibition curve with a large enough effect; inconclusive means small, poorly fitted or top-dose-only effect; inactive means no such curve, though single readings can be large or run the other way; further: potency means the concentration at half of the fitted maximal effect; 0% is about no effect; nearly all actives have a fitted effect of over 70% in size
Target sequence (Q9UGL1 whole entry, looked up): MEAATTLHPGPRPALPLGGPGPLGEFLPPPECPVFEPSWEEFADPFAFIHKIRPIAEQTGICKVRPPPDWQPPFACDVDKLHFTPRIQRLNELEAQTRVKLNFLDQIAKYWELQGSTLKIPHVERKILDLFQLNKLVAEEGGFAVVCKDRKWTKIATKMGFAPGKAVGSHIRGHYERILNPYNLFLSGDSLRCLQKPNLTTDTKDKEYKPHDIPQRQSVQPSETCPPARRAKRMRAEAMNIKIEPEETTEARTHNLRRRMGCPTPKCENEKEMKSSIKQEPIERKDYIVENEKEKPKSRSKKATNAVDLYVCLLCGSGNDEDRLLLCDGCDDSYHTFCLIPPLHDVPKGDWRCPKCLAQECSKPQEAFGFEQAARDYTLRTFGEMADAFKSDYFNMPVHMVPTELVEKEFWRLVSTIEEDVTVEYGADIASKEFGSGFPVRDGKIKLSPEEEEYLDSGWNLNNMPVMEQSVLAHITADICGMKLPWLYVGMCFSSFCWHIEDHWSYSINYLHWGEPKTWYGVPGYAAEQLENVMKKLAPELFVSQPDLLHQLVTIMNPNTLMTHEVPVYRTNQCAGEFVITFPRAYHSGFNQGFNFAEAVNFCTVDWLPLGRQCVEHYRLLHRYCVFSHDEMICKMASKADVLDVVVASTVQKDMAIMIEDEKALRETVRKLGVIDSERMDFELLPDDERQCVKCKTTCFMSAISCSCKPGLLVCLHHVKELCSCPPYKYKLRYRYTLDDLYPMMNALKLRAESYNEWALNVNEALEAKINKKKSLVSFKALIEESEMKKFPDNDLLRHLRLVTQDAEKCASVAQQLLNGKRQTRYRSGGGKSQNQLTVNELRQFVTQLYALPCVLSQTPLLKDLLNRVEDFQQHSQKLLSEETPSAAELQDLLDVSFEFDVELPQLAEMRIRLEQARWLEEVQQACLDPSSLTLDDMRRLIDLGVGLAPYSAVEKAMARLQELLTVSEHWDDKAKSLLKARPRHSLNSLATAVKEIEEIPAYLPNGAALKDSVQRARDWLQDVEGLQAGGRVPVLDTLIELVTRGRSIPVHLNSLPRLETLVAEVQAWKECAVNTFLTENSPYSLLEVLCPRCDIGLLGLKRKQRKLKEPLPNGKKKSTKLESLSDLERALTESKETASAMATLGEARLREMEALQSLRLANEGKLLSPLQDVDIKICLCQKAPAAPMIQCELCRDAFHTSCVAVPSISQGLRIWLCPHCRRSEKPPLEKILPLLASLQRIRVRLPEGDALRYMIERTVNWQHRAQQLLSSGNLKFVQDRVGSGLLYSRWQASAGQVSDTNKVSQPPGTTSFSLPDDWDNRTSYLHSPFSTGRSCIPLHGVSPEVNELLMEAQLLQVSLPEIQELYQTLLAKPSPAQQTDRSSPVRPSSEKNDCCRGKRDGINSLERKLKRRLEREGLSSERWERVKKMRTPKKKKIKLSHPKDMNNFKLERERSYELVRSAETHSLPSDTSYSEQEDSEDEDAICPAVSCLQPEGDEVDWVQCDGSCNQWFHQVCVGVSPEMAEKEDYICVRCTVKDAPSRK
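Inhibition is measured as reduced NADH fluorescence generation from FDH coupling to formaldehyde release. Truncated KDM5BΔAP at 200 nM final acts on H3K4me3 peptide (12.5 µM in substrate mix) in pH 7.5 HEPES buffer with Tween-20, 30 min, room temperature.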
IP6K1 inh – Primary qHTS assay for small molecule inhibitors of Inositol hexaphosphate kinase 1 (IP6K1); IP6K1 kinase, ADP-Glo luminescence, 2 h; stronger effect = lower value; activity change, % (series mostly up to about 58 µM); Inositol hexakisphosphate kinase 1 (Homo sapiens), Q92551; actives 0.81% (n = 140,000); in the data active means activity change below about -25%; further: on the % scale 0 is the no-effect control and ±100 the full control effect
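ADP-Glo luminescence measures ADP made by human IP6K1 during a 2 h RT reaction with ATP/IP6 (mix at 1.3 mM/130 uM); top library doses 57.5 and 19.1 uM final.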
The depositor's hits bear a star.

How did CCc1noc(-c2cccn3c(CNC(=O)c4ccccc4OC)nnc23)n1 do in these assays?
KDM5B inh: inconclusive; IP6K1 inh: -1

What do the screens show for `CC(C)(C)c1nnc2ccc(C(=O)NCc3cccs3)cn12`?
IP6K1 inh: 20

Results for COCCN(Cc1cnn(C)c1)C(=O)c1ccc2nc(C)cn2c1 ?
KDM5B inh: inconclusive; IP6K1 inh: -1

Results for CC(=O)N1CCCC1C(=O)Nc1ccc(-c2nc3ccccc3o2)cc1 (stereo not drawn) ?
KDM5B inh: 28µM*; IP6K1 inh: -5

Results for COCCN1CC(C(=O)N2CCN(c3ncccc3C#N)CC2)CCC1=O (stereo not drawn) ?
KDM5B inh: 32µM*; IP6K1 inh: 5

What do the screens show for `COc1ccc(-c2ccc(C(=O)N3CCC(NC(=O)c4ccc(Cl)nc4)CC3)cc2)nn1`?
IP6K1 inh: 6

What do the screens show for `COc1ccc(S(=O)(=O)N2C[C@@H](F)C[C@H]2C(=O)N2CCOCC2)cc1`?
KDM5B inh: inactive; IP6K1 inh: 10

Results for Cn1cc(-c2ccc3ncc(Cc4ccc5ncccc5c4)n3n2)cn1 ?
IP6K1 inh: -13

What do the screens show for `O=C1CCN(Cc2ccncc2)CCCC(c2nc(-c3cnccn3)no2)CCN1` (stereo not drawn)?
KDM5B inh: inconclusive; IP6K1 inh: 14

How did NS(=O)(=O)c1ccc(NC(=O)c2c(F)cccc2Cl)cc1 do in these assays?
KDM5B inh: inactive

How did CCn1nccc1C(=O)N1CCC(N2C(=O)[C@H](OC)[C@@H]2c2ccncc2)CC1 do in these assays?
KDM5B inh: inactive; IP6K1 inh: 4

How did O=C(NCc1cnccn1)c1ccc(-c2ncc3cnc(C4=CCOCC4)cn23)cc1 do in these assays?
KDM5B inh: 35µM*; IP6K1 inh: -9

What do the screens show for `CC(C)n1cc2cc(C(=O)NCc3cnccn3)sc2c1`?
KDM5B inh: 16µM*; IP6K1 inh: 5

Results for O=C(N1CCC(NS(=O)(=O)c2cccc(F)c2)CC1)N1CC2CC(C1)[C@H]1CCCC(=O)N1C2 (stereo partly drawn) ?
KDM5B inh: inactive; IP6K1 inh: 3

How did COc1ccc2[nH]c(C(=O)N3CCN4CCS(=O)(=O)N(C5CC5)C(=O)C4C3)cc2c1 (stereo not drawn) do in these assays?
KDM5B inh: 25µM*; IP6K1 inh: 12

How did CCc1ccc(N2CC(c3noc(-c4ccc(OC)cc4OC)n3)CC2=O)cc1 (stereo not drawn) do in these assays?
KDM5B inh: 32µM*; IP6K1 inh: -1

How did c1ccc(OCC2CN(Cc3ccncc3)CC23CN(c2ccccc2)C3)cc1 (stereo not drawn) do in these assays?
KDM5B inh: 32µM*; IP6K1 inh: -8

How did CC(=O)c1cccc(NC(=O)CN2C(=O)NC3(CCC(C(C)(C)C)CC3)C2=O)c1 (stereo not drawn) do in these assays?
KDM5B inh: inactive; IP6K1 inh: -9

How did Cn1cc(C=O)c(-c2ccc3c(c2)OCCCO3)n1 do in these assays?
KDM5B inh: inactive

What do the screens show for `C=CCc1c(C)nc(Nc2nc(C)c3cccc(C)c3n2)[nH]c1=O`?
KDM5B inh: inactive

What do the screens show for `Cc1ncoc1C(=O)N1CCC(N2CCCC(C(=O)N3CCCC3)C2)CC1` (stereo not drawn)?
KDM5B inh: inactive; IP6K1 inh: 0

Results for CCOc1ccc(C(=O)NCCc2sc(-c3ccc(C)cc3)nc2C)cc1 ?
KDM5B inh: inconclusive; IP6K1 inh: 0

What do the screens show for `O=C(O)c1c(Cl)ccc(Cl)c1Cl`?
KDM5B inh: inactive

What do the screens show for `c1ccc(-c2ccnc3nc(C4CCC4)nn23)cc1`?
KDM5B inh: 28µM*; IP6K1 inh: -5

How did COc1cc(-c2cc3c(nc2-c2ccccc2)nc(C(=O)NC2CCN(C)CC2)n3C)ccn1 do in these assays?
KDM5B inh: inactive; IP6K1 inh: 15

How did O=C(O)CCC(=O)N1Cc2ccccc2CC2(CCCCN2Cc2ccccc2)C1 (stereo not drawn) do in these assays?
KDM5B inh: inactive; IP6K1 inh: 7

How did OC1CCN(c2ccnc(N3CC[C@@H](c4ccc5c(c4)OCO5)[C@H](O)C3)n2)CC1 do in these assays?
KDM5B inh: inactive; IP6K1 inh: -4

Results for COc1ccc(OC)c(CN2CCNc3cc(Nc4ccccc4)ncc3C2)c1 ?
KDM5B inh: inactive; IP6K1 inh: -10

Results for COc1ccc(C(=O)NCC(=O)N2CCCCCCNC(=O)CC2c2ccccc2)c(OC)c1 (stereo not drawn) ?
KDM5B inh: inactive; IP6K1 inh: 2

What do the screens show for `CCC(C)(C)NC(=O)c1ccc2nc(C)c(C)nc2c1`?
KDM5B inh: inactive

How did O=C(c1nccc2ccccc12)N1CCc2c(nc3cc(-c4ccccc4)[nH]n3c2=O)C1 do in these assays?
KDM5B inh: inconclusive; IP6K1 inh: 19

How did Cc1nn2c(c1-c1ccccc1-c1ccccc1)N(CCC(C)C)CCC2 do in these assays?
KDM5B inh: 6.3µM*; IP6K1 inh: -9

Results for Cc1ccc(C)c(N/C=C/C(=O)c2ccc(Cl)cc2Cl)c1 ?
KDM5B inh: inactive

What do the screens show for `CCC1Oc2ccc(NC(=O)c3ccc(OC)c(OC)c3)cc2CN(Cc2ccc(Cl)cc2)C1=O` (stereo not drawn)?
KDM5B inh: 28µM*; IP6K1 inh: -16

What do the screens show for `COc1cc2cc(CN3CCC[C@@H]3CO)c(-c3cccc(Cl)c3)nc2cc1OC`?
KDM5B inh: 25µM*; IP6K1 inh: 0

What do the screens show for `CCN1CCN(C(=O)c2ccc3nnc(C4CCCC4)n3c2)CC1`?
IP6K1 inh: 5

What do the screens show for `O=C(NCc1ccc(F)cc1)c1ccc2nnc(-c3ccc(F)cc3)n2c1`?
IP6K1 inh: 13

Results for CCc1nc2c(c(-c3ccc(Cl)cc3)n1)CN(Cc1ccc(OC)cc1)CC2 ?
KDM5B inh: 18µM*; IP6K1 inh: -4

How did COc1ccc(NC(=O)Cc2c(C)c3c(OC)cc(C)cc3oc2=O)cc1 do in these assays?
KDM5B inh: inactive

What do the screens show for `Cn1nc(C2CCCN2)c2c(C(=O)NCc3ccc(F)cc3)cc(C3CC3)nc21` (stereo not drawn)?
KDM5B inh: 79µM*; IP6K1 inh: 0

Results for CCCc1noc(-c2cccn3c(CNC(=O)Cc4c[nH]c5ccccc45)nnc23)n1 ?
KDM5B inh: 20µM*; IP6K1 inh: 33

Results for CCn1ccnc1CNC(=O)c1cc(OC)ccc1OC1CCN(C(=O)C2CC2)CC1 ?
KDM5B inh: 28µM*; IP6K1 inh: -9

What do the screens show for `COc1ccc(/C=C2\Oc3cc(OS(C)(=O)=O)ccc3C2=O)c(OC)c1OC`?
KDM5B inh: inactive

What do the screens show for `CCCCOc1ccccc1C1CC(=O)Nc2cc(OC)c(OC)cc21` (stereo not drawn)?
KDM5B inh: inactive; IP6K1 inh: -3

What do the screens show for `COc1cccc(CN2CCNc3cc(Nc4cccnc4)ncc3C2)c1`?
KDM5B inh: inactive; IP6K1 inh: -16

Results for O=C(Nc1ccc(N2CCCC2=O)cc1)c1ccc(Cl)cc1N1CCCC1=O ?
KDM5B inh: inactive
